Source: PubChem (National Center for Advancing Translational Sciences (NCATS))
DRV1 agonist: qHTS for Agonists of Human Resolvin D1 Receptor DRV1; activation, % at 76.9 µM; Probable G-protein coupled receptor 32 (Homo sapiens), O75388; CHO-K1 GPR32 beta-arrestin PathHunter luminescence, 90 min; zero percent set by DMSO-only wells; AID 1346428, 2018; actives 2.5% (n = 48,000);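 active = activation of at least 60% and not above a set upper limit, about 1 call in 100 departs from these limits; inconclusive = activation of 40% to 60%, or above that upper limit; inactive = activation under 40%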; also: 0% is about no effect
Target sequence (O75388 whole entry, looked up): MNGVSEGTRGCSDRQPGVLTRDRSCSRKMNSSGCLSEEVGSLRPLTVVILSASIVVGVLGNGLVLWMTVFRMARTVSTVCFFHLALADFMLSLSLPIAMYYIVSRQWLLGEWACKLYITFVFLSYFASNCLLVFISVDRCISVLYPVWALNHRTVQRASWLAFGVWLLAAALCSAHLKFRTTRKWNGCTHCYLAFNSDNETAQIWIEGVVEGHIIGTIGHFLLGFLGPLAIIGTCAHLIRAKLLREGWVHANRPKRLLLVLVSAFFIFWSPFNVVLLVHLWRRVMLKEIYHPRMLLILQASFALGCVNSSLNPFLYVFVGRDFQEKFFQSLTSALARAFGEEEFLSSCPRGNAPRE
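GPR32 activation in stably transfected CHO-K1 cells, detected as beta-arrestin recruitment by enzyme-fragment complementation. Compound exposure: 90 min, 37 °C.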
HTT-AS promoter: Primary qHTS for Identification of Small Molecule Activators of Huntingtin-Antisense Promoter Activity | HEK293 HTT-AS promoter firefly luciferase reporter, 24 h; response scale: percent change from vehicle, -100% = no light | Potency, µM (titrated, usually from 57.5 µM), for inactives: at the top dose activity change, positive = activation, hits mostly activators | actives 0.24% (n = 48,000); also: potency is read from the fitted curve at half-maximal effect; nearly all actives have a fitted effect of over 55% in size
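HEK293 cells carrying firefly luciferase reporters were seeded at 2,500 per well in Opti-MEM and cultured for 24 h. They were then treated with compounds at up to 57.5 uM final for 24 h at 37 degrees C before Dual-Glo luminescence readout.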
HTT promoter inh: Primary qHTS for Identification of Small Molecule Inhibitors of Huntingtin Promoter Activity. HEK293 HTT promoter firefly luciferase reporter, 24 h. Potency, µM (titrated, usually from 57.5 µM), inactives show top-dose activity change, negative = inhibition, actives largely listed as inhibitors. AID 1508623, 2021. actives 0.93% (n = 48,000); also: potency is read from the fitted curve at half-maximal effect; nearly all actives have a fitted effect of over 50% in size
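HEK293 cells carrying firefly luciferase reporters were seeded at 2,500 per well in Opti-MEM and cultured for 24 h. They were then treated with compounds at up to 57.5 uM final for 24 h at 37 degrees C before Dual-Glo luminescence readout.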
p53null 32C kill: qHTS Screen for Compounds that Selectively Target Cancer Cells with p53 Mutations: Cytotoxicity of p53 Null Cells at the Permissive Temperature | H1299-neo p53 null cells, ATP luminescence, 24 h, 32C | Potency, µM (titrated, usually from 46.1 µM), for the others: at the top dose activity change, negative = cytotoxicity, actives largely listed as cytotoxic | actives 0.62% (n = 55,000) | AID 903, 2007;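 also: potency is read from the fitted curve at half-maximal effect; 0% = DMSO only and -100% = full killing by 100 µM tamoxifen; nearly all actives have a fitted effect of over 55% in size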
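Luminescent ATP readout gave cell viability of p53-null H1299-neo cells after a 24 h compound exposure at the permissive 32C. Titrations ran up to 46 uM, and AC50s were fitted with the standard Hill equation.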
p53null 39C kill: qHTS Screen for Compounds that Selectively Target Cancer Cells with p53 Mutations: Cytotoxicity of p53 Null Cells at the Nonpermissive Temperature; actives 0.97% (n = 55,000); AID 904, 2007; H1299 p53-null (neo) cells, 39C, ATPlite viability, 24 h; Potency, µM (series often up to 46.1 µM), for the others: top-dose activity, negative = cell killing, most hits filed as cytotoxic;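 also: potency is read from the fitted curve at half-maximal effect; 0% = DMSO only and -100% = full killing by 100 µM tamoxifen; nearly all actives have a fitted effect of over 50% in size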
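Luminescent ATP signal reported cell survival after H1299 lines (neo, p53 null; or p53 A138V) received up to 46 uM compound and 24 hr incubation at 39C.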
* = called active by the depositor; ? = inconclusive; nt = no result shown. Sampled rows, rich in hits. Any-hit rate of the full collection: about 3.9%. Unless noted, calls follow the shape of the dose curve; as a rule, active = well fitted curve in the direction sought with a large enough effect; inconclusive = small, poorly fitted or top-dose-only effect, or another doubt; inactive = no such curve, though single readings can be large; an effect the other way counts as inactive or inconclusive.

SMILES | DRV1 agonist | HTT-AS promoter | HTT promoter inh | p53null 32C kill | p53null 39C kill
CCN(CC)CCOC(=O)c1ccc(NC(=O)CSc2cc(=O)n(CC)c3ccccc23)cc1 | 14.5 | 9.5% | 8.9% | 4.3% | 2.51µM*
Cc1ccc(C)c(CSc2ccc3nnc(CCNS(=O)(=O)c4ccccc4)n3n2)c1 | 2.0 | -30.0% | -12.4% | -4.8% | -0.9%
O=C1NC2CCCCN2C12CCN(CCCN1c3ccccc3CCc3ccc(Cl)cc31)CC2 (configuration not stated) | -11.0 | -21.7% | -15.3% | nt | nt
CN(C)c1nc(Cc2ccc(NC(=O)c3ccc4ccccc4c3)cc2)nc(Cl)c1CC(=O)O | nt | -5.1% | 3.9% | nt | nt
CCS(=O)(=O)c1ncc(N(Cc2ccccc2)Cc2ccco2)c(C(=O)Nc2cccc(Cl)c2C)n1 | -13.8 | -24.0% | ? | 10.0% | 15.8%
O=C1CC(c2nc3ccccc3n2CCCCOc2ccccc2)CN1c1ccccc1Cl (configuration not stated) | 11.3 | -53.1% | ? | ? | 12.6µM*
O=C(CCc1ccc(O)cc1)c1c(O)cc(O)cc1O[C@@H]1O[C@H](CO)[C@H](O)[C@H](O)[C@H]1O | nt | -11.9% | -6.9% | nt | nt
CCOC(=O)CC(NC(=O)CCc1c(C)nc2cc(-c3ccccc3)nn2c1C)c1ccc(C)cc1 (configuration not stated) | -1.5 | -80.1% | 2.51µM* | 0.0% | -19.5%
COc1ccc2cc3cc(C(=O)Nc4ccccc4C)oc3nc2c1 | 98.5* | -4.5% | -17.6% | -3.4% | 16.6%
CCCNC(=O)[C@H]1O[C@H]1C(=O)N[C@H](C(=O)N1CCC[C@@H]1C(=O)OC)C(C)CC (some centres not stated) | nt | -42.7% | -10.1% | nt | nt
Cc1cnc(-c2cc(N3CCN(C(=O)CCS(C)(=O)=O)CC3)ncc2Cl)c(C)c1 | nt | -20.3% | -9.3% | nt | nt
CCc1ccc(NCc2cccn2-c2nnc(N3CCCCCC3)s2)cc1 | -24.1 | -79.2% | 10µM* | 8.5% | 11.6%
COc1ccc(-c2cn3nc(N4CCC(C(=O)Nc5cccc(OC)c5)CC4)sc3n2)cc1 | 75.8* | 0.5% | -9.4% | -6.2% | -7.3%
COc1cccc(NC(=O)c2c(C)nn(-c3cccc(C)c3)c2-n2cccc2)c1 | -16.1 | -21.5% | ? | 13.7% | 28.9%
Cc1ccc(CN2C(=O)SC(Nc3ccc(Cl)cc3)C2=O)cc1 (configuration not stated) | 61.5* | -17.4% | -26.3% | 5.2% | -26.6%
CCc1cccc(NC(=O)Cn2c(=O)n(CC(=O)NCCc3ccccc3)c(=O)c3ccccc32)c1 | 81.2* | -31.0% | -24.6% | 12.6µM* | 12.6µM*
Cc1ccc(CNC(=O)c2sc3nc(-c4ccc(F)cc4)ccc3c2N)cc1 | 95.6* | -4.3% | -5.9% | -12.3% | -26.6%
COC(=O)c1c(SCC(=O)Nc2cccc(C(F)(F)F)c2)[nH]c2ccccc2c1=O | 2.0 | 9.6% | -4.9% | ? | 3.16µM*
CCOC(=O)N1CCc2c(sc(NCc3ccc(OC)c(OC)c3OC)c2C(=O)Nc2ccc(OC)cc2OC)C1 | 85.5* | -85.8% | ? | 7.0% | 14.5%
O=C(c1ccc(F)cc1)N1CCC[C@H](c2nc(-c3ccc(F)cc3)no2)C1 | nt | -5.4% | -0.4% | nt | nt
O=c1[nH]c2ccccc2c(=O)n1CCCl | -3.6 | -3.1% | 10.4% | nt | nt
CCOc1ccc(-n2c(SCC(=O)N3CCCC3)nc3c([nH]c4ccccc43)c2=O)cc1 | 77.3* | -10.7% | -2.9% | 6.5% | 48.7%
COc1ccc(S(=O)(=O)Nc2cccnc2Nc2ccc(O)cc2)cc1 | nt | -37.1% | ? | nt | nt
COc1cccc(Cn2c(=O)cc(C)c3c(C)nn(C)c32)c1 | 79.3* | -30.6% | ? | -1.2% | 3.4%
COc1cc(OC)cc(-c2cc3nc(C)c(CCC(=O)NCc4ccccc4)c(C)n3n2)c1 | -19.4 | -86.4% | 2µM* | 3.6% | ?
SMILES | DRV1 agonist | HTT-AS promoter | HTT promoter inh | p53null 32C kill | p53null 39C kill
Cc1ccc(-c2n[nH]c3c2C(c2cccc(O)c2)N(c2ccc(C(=O)O)cc2)C3=O)cc1 (configuration not stated) | -19.7 | 10.5% | 0.5% | -21.3% | 4.2%
CC1CCc2nc3ncn(Cc4ccc(Cl)cc4)c(=O)c3cc2C1 (configuration not stated) | -16.1 | 3.16µM* | 46.9% | 8.3% | -10.5%
CCC(=O)N1CCc2cc(S(=O)(=O)CCC(=O)Nc3ccc(OC(F)(F)F)cc3)ccc21 | 65.4* | -24.9% | ? | 5.7% | 1.6%
CCOC(=O)c1c(Nc2ccccc2)nnc(-c2ccccc2)c1-c1ccccc1 | -15.6 | -21.2% | -28.2% | 10.4% | 12.7%
CCC(=O)O[C@]1(C(=O)CO)CC[C@H]2[C@@H]3CCC4=CC(=O)CC[C@]4(C)[C@@H]3CC[C@@]21C | nt | 6.6% | 13.0% | nt | nt
Cc1ccc(C(=O)c2sc(Nc3ccc(F)cc3)c(C#N)c2N)cc1 | 85.9* | -0.1% | 2.8% | -17.1% | -13.3%
CCOC(=O)C1CCN(C(=O)c2ccc(NC(=O)c3nsc4ccccc34)cc2)CC1 | -4.4 | ? | 14.1% | -24.4% | ?
COc1ccc(OC(=O)N(CC(=O)O)Cc2ccc(OCCc3nc(-c4ccccc4)oc3C)cc2)cc1 | ? | -10.2% | -5.6% | nt | nt
Cc1ccc2[nH]c(CSc3nnc(NC(=O)COc4ccccc4)s3)cc(=O)c2c1 | 75.8* | -23.2% | -11.9% | -0.3% | 0.7%
Cc1nn(C)c2c1c(C(F)(F)F)cc(=O)n2CC(=O)Nc1ccc(F)cc1F | -5.5 | -29.4% | -29.7% | -9.0% | -3.2%
Cc1ccc(-n2nc(C)c(C(=O)NCCCN3CCN(c4ccc(F)cc4)CC3)c2-n2cccc2)cc1 | ? | -52.7% | ? | 12.1% | ?
CCN1CCN(c2ccc(Nc3cc(N(C)C(=O)Nc4c(Cl)c(OC)cc(OC)c4Cl)ncn3)cc2)CC1 | nt | 1.3% | 3.1% | nt | nt
CC(=O)c1ccc(N2CCN(C(=O)CCCCn3c(=O)[nH]c4ccsc4c3=O)CC2)cc1 | 27.1 | -21.4% | -2.4% | -0.1% | ?
Cn1ncc(S(=O)(=O)Cc2ccccc2)c(Br)c1=O | -3.5 | nt | nt | nt | nt
C[C@@H]1C(=O)O[C@H]2CC34[C@H]5C[C@@H](C(C)(C)C)C36[C@H](OC(=O)[C@@H]6O)O[C@@]4(C(=O)O5)[C@]21O (some centres not stated) | nt | -7.1% | -3.4% | nt | nt
O=C(Nc1c(C(=O)N2CCN(c3ccccc3F)CC2)oc2ccccc12)c1cccc(F)c1 | -8.4 | 9.5% | -1.5% | -2.8% | 0.5%
Cc1ccc(-c2cn3ccc(C)cc3n2)cc1 | -43.7 | -18.4% | -9.8% | 0.631µM* | 0.794µM*
CCCCn1c(NCc2cc(Cl)ccc2O)nc2ccccc21 | 102.2* | -36.7% | ? | 10.0% | 24.9%
Cc1ccccc1N1CC(c2nc3ccccc3n2CCC2CCCCC2)CC1=O (configuration not stated) | -24.4 | -49.0% | ? | -9.5% | -2.6%
Cc1ccc(S(=O)(=O)Nc2ccc3nc(-c4ccc(F)cc4)oc3c2)cc1 | 66.5* | -19.6% | -2.7% | 51.2% | 33.4%
Cc1ccc(CCNC(=O)CN2CCN(Cc3ccc(Cl)cc3)C2=O)cc1 | 60.1* | -7.0% | -14.6% | 4.2% | -12.7%
